Measured values taken from PubChem BioAssay (NCATS).
Results filed as inconclusive are left out. A call without a number means that no potency is given here. The source made the active and inactive calls. The call rests on the fitted dose curve. Peptide text beside a SMILES is read from it.

Key:
[1] = Cytotoxicity counterscreen for inhibitors of SARS-CoV-2 cell entry (AID 1645845); conditions: outcome: dose series up to 57.1 µM unless noted; further: nearly all actives have a fitted effect of over 50% in size
In short: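 Counterscreen run in the same HEK293-ACE2 line as the pseudotyped-particle entry assay, without particles. Viability after 48 h at 37 C was read as ATP luminescence, scaled between cell-containing and cell-free wells.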

[2] = Primary qHTS to identify inhibitors of SARS-CoV-2 cell entry (AID 1645846); conditions: SARS-CoV-2 pseudovirus cell entry assay, luminescence; activity change, negative = inhibition: at 57.1 µM (top of the series) unless noted; further: nearly all actives have a fitted effect of over 45% in size
In short: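 Using luciferase-reporting pseudoviruses carrying Wuhan-Hu-1 spike, the screen tracks entry into stably ACE2-expressing cells over 48 hr. Activity is expressed relative to spike particles versus particles lacking any fusion protein.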
Potency means the concentration at half of the fitted maximal effect.

With COc1cc(-c2cn(C)c(=O)c3cnccc23)c(OC)cc1CN(C)C the Potency [1] was “inactive” and the activity change, negative = inhibition [2] was -18.5%.

With N#Cc1ccc(Cn2cncc2CN2CCN(c3cccc(Cl)c3)C(=O)C2)cc1 the Potency [1] was “inactive” and the Potency [2] was “inactive”.

With O=C(O)CNC(=O)c1nc(Cl)c2ccccc2c1O the Potency [1] was “inactive” and the activity change, negative = inhibition [2] was -5.6%.

For CC(=O)N1CCC[C@H]1C(=O)N[C@@H](Cc1cnc[nH]1)C(=O)N[C@@H](CO)C(=O)N[C@@H](CS)C(=O)N[C@@H](CC(N)=O)C(N)=O (Ac-PHSCN-NH2), the Potency [1] was “inactive” and the activity change, negative = inhibition [2] was -1.41%.

For O=c1oc2c(C3OCCCO3)c(O)ccc2c2c1CNCC2, the Potency [1] was “inactive” and the activity change, negative = inhibition [2] was 1.62%.

In the case of Cc1nnc(C(C)C)n1C1CC2CCC(C1)N2CCC(NC(=O)C1CCC(F)(F)CC1)c1ccccc1 (centres undefined), the Potency [1] was “inactive” and the activity change, negative = inhibition [2] was -24.8%.

With COC(=O)/C=C/C(=O)OC the Potency [1] was “inactive” and the activity change, negative = inhibition [2] was -4.67%.

With Nc1nccn2c(C3CCC(C(=O)O)CC3)nc(-c3cc4cccc(Cl)c4[nH]3)c12 (centres undefined) the Potency [1] was “inactive” and the activity change, negative = inhibition [2] was -18%.

With C[C@]12CCC3[C@@H](CC[C@H]4NC(=O)C=C[C@]34C)[C@@H]1CC[C@@H]2C(=O)Nc1cc(C(F)(F)F)ccc1C(F)(F)F (some centres undefined) the Potency [1] was “inactive” and the activity change, negative = inhibition [2] was -7.71%.

For CCn1c(=O)c2c(nc(/C=C/c3ccc(OC)c(OC)c3)n2C)n(CC)c1=O, the Potency [1] was “inactive” and the Potency [2] was “inactive”.

For N=C1S/C(=C\c2ccc(-c3ccc4c(c3)C(=O)NC4=O)o2)C(=O)N1c1ccc(Br)cc1, the Potency [1] was “inactive” and the activity change, negative = inhibition [2] was -8.86% [at 27.1 µM].

With N[C@@H](CCC(=O)O)C(=O)N[C@@H](Cc1c[nH]c2ccccc12)C(=O)O (H-Glu-Trp-OH) the Potency [1] was “inactive” and the Potency [2] was “inactive”.

In the case of CC(C)=CCC[C@](C)(O[C@@H]1O[C@H](CO[C@@H]2O[C@H](CO)[C@@H](O)[C@H](O)[C@H]2O)[C@@H](O)[C@H](O)[C@H]1O)[C@H]1CC[C@]2(C)[C@@H]1[C@H](O)C[C@@H]1[C@@]3(C)CC[C@H](O[C@@H]4O[C@H](CO)[C@@H](O)[C@H](O)[C@H]4O[C@@H]4O[C@H](CO)[C@@H](O)[C@H](O)[C@H]4O)C(C)(C)[C@@H]3CC[C@]12C, the Potency [1] was “inactive” and the activity change, negative = inhibition [2] was -3.97% [at 27.1 µM].

With CCOC(=N)c1nc2ccc3ncnc(Nc4cc(F)c(F)cc4Cl)c3c2s1 the Potency [1] was “inactive” and the activity change, negative = inhibition [2] was -20.9%.

For CC(C)c1c(-c2ccccc2)nc2c(C#N)c[nH]n2c1=O, the Potency [1] was “inactive” and the Potency [2] was “inactive”.

With C[C@@H]1CCN(C(=O)N2CCCC2)C[C@@H]1N(C)c1ncnc2[nH]ccc12 the Potency [1] was “inactive” and the Potency [2] was “inactive”.

For COc1cc2c(NC3CCN(C4CCCCC4)CC3)nc(N3CCCN(C(C)C)CC3)nc2cc1OCCCN1CCCCC1, the Potency [1] was 22.4 µM (active) and the Potency [2] was 11.2 µM (active).

With CC#Cc1cncc(-c2ccc3c(c2)[C@@]2(N=C(C)C(N)=N2)C2(CCC(OC)CC2)C3)c1 (some centres undefined) the Potency [1] was “inactive” and the Potency [2] was “inactive”.

For C=CC(=O)N1CCC(CNc2ncnc(N)c2-c2ccc(Oc3ccccc3)cc2)CC1, the Potency [1] was “inactive” and the activity change, negative = inhibition [2] was -20.9%.

In the case of Oc1ccc(Nc2nc(-c3ccc(Cl)cc3)cs2)cc1, the Potency [1] was “inactive” and the Potency [2] was 28.2 µM (active).

For CCOc1cc(/C=C2/C(=O)N(c3ccccc3)N=C2C)cc(Cl)c1OCC(=O)OC, the Potency [1] was “inactive” and the activity change, negative = inhibition [2] was -12.7%.

In the case of CN1C(=O)[C@@H](NC(=O)c2n[nH]c(Cc3ccccc3)n2)COc2ccccc21, the Potency [1] was “inactive” and the Potency [2] was “inactive”.

In the case of CN[C@@H](C)C(=O)N[C@H](C(=O)N1CCC[C@H]1C(=O)Nc1sc(-c2ncco2)nc1-c1ccccc1)C1CCCCC1, the Potency [1] was “inactive” and the Potency [2] was “inactive”.

For CC[C@H]1OC(=O)[C@H](C)[C@@H](O[C@H]2C[C@@](C)(OC)[C@@H](O)[C@H](C)O2)[C@H](C)[C@@H](O[C@@H]2O[C@H](C)C[C@H](N(C)C)[C@H]2O)[C@](C)(O)C[C@@H](C)C(=O)[C@H](C)[C@@H](O)[C@]1(C)O, the Potency [1] was “inactive” and the Potency [2] was “inactive”.

In the case of CONC(=O)c1ccccc1Nc1cc(Nc2cc(C)nn2C(C)C)ncc1Cl, the Potency [1] was “inactive” and the activity change, negative = inhibition [2] was -10.2%.

With CC1(C)CC[C@]2(C(=O)O)CC[C@]3(C)C(=CC[C@@H]4[C@@]5(C)C[C@@H](O)[C@H](O)C(C)(C)[C@@H]5CC[C@]43C)[C@@H]2C1 the Potency [1] was “inactive” and the Potency [2] was “inactive”.

With CC(C)(O)CC[C@@H](O)[C@](C)(O)[C@H]1CC[C@@]2(O)C3=CC(=O)[C@@H]4C[C@@H](O)[C@@H](O)C[C@]4(C)[C@H]3CC[C@]12C the Potency [1] was “inactive” and the activity change, negative = inhibition [2] was -22.8%.

In the case of O=C(O)CCCCN(CCc1ccccc1OCc1ccc(CCc2ccccc2)cc1)Cc1ccc(C(=O)O)cc1, the Potency [1] was “inactive” and the Potency [2] was “inactive”.

For O=c1ccn([C@@H]2O[C@H](CO)[C@@H](O)[C@H]2O)c(=O)[nH]1, the Potency [1] was “inactive” and the activity change, negative = inhibition [2] was -16.1%.

For O=C1OC2(CCC(C(=O)Nc3ccn(-c4ccccc4F)n3)CC2)c2cnccc21 (centres undefined), the Potency [1] was “inactive” and the Potency [2] was “inactive”.

For c1ccc(CNCc2ccc(CN3CCCNCCNCCCNCC3)cc2)nc1, the Potency [1] was “inactive” and the activity change, negative = inhibition [2] was -7.13%.

With [2H]c1nc(C)nc([2H])c1-c1cc(NC[C@@H](C)c2cccc3c(C(=O)NC)ccnc23)ncn1 the Potency [1] was “inactive” and the activity change, negative = inhibition [2] was 0.426%.

With COC1CCC(N2C(=O)CNc3ncc(-c4ccc(C(C)(C)O)nc4)nc32)CC1 (centres undefined) the Potency [1] was 7.94 µM (active) and the Potency [2] was 15.8 µM (active).

For C=CCNC1=C2C[C@@H](C)C[C@H](OC)[C@H](O)[C@@H](C)/C=C(\C)[C@H](OC(N)=O)[C@@H](OC)/C=C\C=C(/C)C(=O)NC(=CC1=O)C2=O, the Potency [1] was 25.1 µM (active) and the Potency [2] was 14.1 µM (active).

For NC(=O)c1cc(F)cc2c1C(=O)N(C1CCN(C3CCC(F)(F)CC3)CC1)C2, the Potency [1] was “inactive” and the activity change, negative = inhibition [2] was -24%.

For Cc1cccc(-c2nn3c(c2-c2ccnc4ccc(C(N)=O)cc24)CCC3)n1, the Potency [1] was “inactive” and the activity change, negative = inhibition [2] was -4.65%.

For CC1(C)CCC2(CC1)N[C@@H](C(=O)N[C@@H]1CC[C@@H](C(N)=O)OC1)[C@H](c1ccnc(Cl)c1F)[C@]21C(=O)Nc2cc(Cl)ccc21, the Potency [1] was “inactive” and the activity change, negative = inhibition [2] was -20.9% [at 37.9 µM].

With Cc1ccc(-c2nc(N)nc3c2nnn3Cc2cccc(CO[C@H]3CCOC3)n2)o1 the Potency [1] was “inactive” and the activity change, negative = inhibition [2] was -15.2%.

With Cn1c(-c2ccccc2C(F)(F)F)nnc1C12CCC(c3noc(C4CC(F)(F)C4)n3)(CC1)CC2 the Potency [1] was “inactive” and the activity change, negative = inhibition [2] was -12.8%.

In the case of CCOc1ccc(-n2c([C@@H](C)N(Cc3cccnc3)C(=O)Cc3ccc(F)c(C(F)(F)F)c3)nc3ncccc3c2=O)cc1, the Potency [1] was “inactive” and the activity change, negative = inhibition [2] was -17.6%.

For O=S(=O)(NCCNC/C=C/c1ccc(Br)cc1)c1cccc2cnccc12, the Potency [1] was “inactive” and the activity change, negative = inhibition [2] was -22.5%.

In the case of C=CC(=O)N1C[C@H](Nc2ncnc3[nH]ccc23)CC[C@@H]1C, the Potency [1] was “inactive” and the Potency [2] was “inactive”.

In the case of CO[C@H]1O[C@@H]2O[C@@]3(C)CC[C@H]4[C@H](C)CC[C@@H]([C@H]1C)[C@@]24OO3, the Potency [1] was “inactive” and the activity change, negative = inhibition [2] was -14.8%.

For Cc1ccc(NS(=O)(=O)c2ccc3c(c2)C2C=CCC2C(c2ccc(C(=O)O)cc2)N3)cc1C (centres undefined), the Potency [1] was “inactive” and the activity change, negative = inhibition [2] was -18.7%.

In the case of Cc1ccccc1-n1nc(-c2c(-c3ccc(F)cc3)nn3c2NC[C@@H](CO)C3)ccc1=O, the Potency [1] was “inactive” and the activity change, negative = inhibition [2] was -24.3%.

With CC1CCC(n2c3cnccc3c3cnc(Nc4ccc5c(n4)CCN(C(=O)CO)C5)nc32)CC1 (centres undefined) the activity change, negative = cytotoxicity [1] was 4.82% [at 11.3 µM] (inactive) and the outcome [2] was “inactive [at 11.3 µM]”.

In the case of COc1cccc(Nc2ncnn3ccc(CN4CC[C@@H](N)[C@H](O)C4)c23)c1, the Potency [1] was “inactive” and the Potency [2] was “inactive”.

In the case of CC(C)NC(=O)C1CCC(n2c(NC(=O)c3ccc(F)cc3)nc3ccc(CN4CCC(C(C)(C)O)CC4)cc32)CC1 (centres undefined), the Potency [1] was “inactive” and the activity change, negative = inhibition [2] was -10.3% [at 27.1 µM].

For O=C1S/C(=C\c2ccc(OCc3cccc(B(O)O)c3)cc2)C(=O)N1Cc1ccc(F)cc1, the Potency [1] was “inactive” and the activity change, negative = inhibition [2] was -28.4%.

For CC(C)N(CCCNC(=O)Nc1ccc(C(C)(C)C)cc1)C[C@H]1O[C@@H](n2cc(Br)c3c(N)ncnc32)[C@H](O)[C@@H]1O, the Potency [1] was 31.6 µM (active) and the Potency [2] was 35.5 µM (active).

In the case of C1=C/COCc2cc(ccc2OCCN2CCCC2)Nc2nccc(n2)-c2cccc(c2)COC/1, the Potency [1] was 7.08 µM (active) and the Potency [2] was 3.16 µM (active).

With O=C(NCCCNc1nc(Nc2cccc(CN3CCOCC3)c2)ncc1C1CC1)C1CCC1 the Potency [1] was “inactive” and the Potency [2] was “inactive”.

In the case of Nc1nc(OCc2cc(Br)cs2)c2[nH]cnc2n1, the Potency [1] was “inactive” and the Potency [2] was “inactive”.

In the case of CC(C)(O)[C@H]1CC[C@@](C)([C@H]2[C@@H](O)C[C@@]3(C)[C@@H]4C[C@H](O[C@@H]5O[C@H](CO)[C@@H](O)[C@H](O)[C@H]5O)[C@H]5C(C)(C)[C@@H](O[C@@H]6OC[C@@H](O)[C@H](O)[C@H]6O)CC[C@@]56C[C@@]46CC[C@]23C)O1, the Potency [1] was “inactive” and the Potency [2] was “inactive”.

In the case of Cc1cc(-c2nc3cc(F)ccc3s2)ccc1NC(=O)[C@@H](N)CCCCN, the Potency [1] was 22.4 µM (active) and the Potency [2] was 28.2 µM (active).

In the case of CCn1c(=O)c(-c2ccc(Cl)cc2Cl)cc2cnc(Nc3ccc(N4CCNCC4)c(F)c3)nc21, the Potency [1] was “inactive” and the Potency [2] was “inactive”.

For COc1cc2c(cc1OC)CN(CCc1ccc(-n3nnc(-c4cc(OC)c(OC)cc4NC(=O)c4cc(=O)c5ccccc5o4)n3)cc1)CC2, the activity change, negative = cytotoxicity [1] was 2.79% [at 0.702 µM] (inactive) and the activity change, negative = inhibition [2] was 3.34% [at 0.702 µM].
